{"source": "the supplement of paper PMC11732987", "about": "“Enantioselective OTUD7B fragment discovery through chemoproteomics screening and high-throughput optimisation” (Communications Chemistry, 2025)", "experiment_in_all_cases": "log2 ratio of Biotin-Ahx-Ub-VS probe labelling (fragment/DMSO); higher = less target engagement (more negative = stronger competition), active = hit call of the paper (q ≤ 0.05, log2 ratio ≤ -1)", "conditions_in_all_cases": "compound concentration: 200 uM; treatment time: 3 h", "key": {"USP19": {"biological_target": "T1, USP19 (UniProt O94966)", "T1 sequence (whole entry)": "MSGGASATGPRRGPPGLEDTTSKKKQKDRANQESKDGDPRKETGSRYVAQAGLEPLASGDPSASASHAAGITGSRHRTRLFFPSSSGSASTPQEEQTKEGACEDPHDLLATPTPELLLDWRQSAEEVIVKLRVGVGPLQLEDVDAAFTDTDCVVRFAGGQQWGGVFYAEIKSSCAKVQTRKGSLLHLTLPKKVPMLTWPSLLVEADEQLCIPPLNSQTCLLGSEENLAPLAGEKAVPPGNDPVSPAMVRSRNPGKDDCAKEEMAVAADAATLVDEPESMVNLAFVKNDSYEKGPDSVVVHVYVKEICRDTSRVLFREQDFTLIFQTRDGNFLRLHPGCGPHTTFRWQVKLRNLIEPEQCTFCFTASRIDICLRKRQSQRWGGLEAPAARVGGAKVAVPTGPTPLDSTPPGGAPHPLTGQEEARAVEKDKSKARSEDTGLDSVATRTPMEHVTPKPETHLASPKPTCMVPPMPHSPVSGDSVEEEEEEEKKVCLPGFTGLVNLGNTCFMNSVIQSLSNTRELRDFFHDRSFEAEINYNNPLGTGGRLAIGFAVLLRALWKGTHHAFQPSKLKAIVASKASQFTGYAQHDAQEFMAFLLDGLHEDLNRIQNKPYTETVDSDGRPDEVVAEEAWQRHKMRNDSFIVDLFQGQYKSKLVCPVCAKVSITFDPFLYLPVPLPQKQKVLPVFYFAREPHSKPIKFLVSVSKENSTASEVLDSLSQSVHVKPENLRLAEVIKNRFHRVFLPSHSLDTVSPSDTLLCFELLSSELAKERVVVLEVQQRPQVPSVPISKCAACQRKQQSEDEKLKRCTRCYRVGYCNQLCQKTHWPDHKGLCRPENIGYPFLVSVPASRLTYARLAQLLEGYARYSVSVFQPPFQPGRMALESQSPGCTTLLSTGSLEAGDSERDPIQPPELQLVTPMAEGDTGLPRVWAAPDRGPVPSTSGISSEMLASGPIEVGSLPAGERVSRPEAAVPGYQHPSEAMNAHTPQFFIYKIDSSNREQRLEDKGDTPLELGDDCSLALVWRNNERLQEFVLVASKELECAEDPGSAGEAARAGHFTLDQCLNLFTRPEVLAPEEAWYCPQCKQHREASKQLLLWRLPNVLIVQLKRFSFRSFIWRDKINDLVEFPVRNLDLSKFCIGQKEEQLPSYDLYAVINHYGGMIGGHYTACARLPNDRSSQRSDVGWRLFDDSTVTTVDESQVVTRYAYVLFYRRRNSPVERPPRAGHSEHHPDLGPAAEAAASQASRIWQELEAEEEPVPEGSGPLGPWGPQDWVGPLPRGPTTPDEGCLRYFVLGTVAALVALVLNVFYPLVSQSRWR", "outline": "(§1)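 Global-median-normalised Spectronaut label-free quantities were compared by unpaired t-test, and values are average log2 ratios of fragment over vehicle. Only proteins with ≥2 unique peptides were used. HEK293T lysate (495 µg per sample) was treated in triplicate with fragment at 200 µM or vehicle for 3 h and then with Biotin-Ahx-Ub-VS at 0.5 µM final for 1 h. Labelled DUBs were then NeutrAvidin-enriched, digested with LysC and trypsin, and run by diaPASEF LC-MS/MS.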"}, "USP24": {"biological_target": "USP24 (UniProt Q9UPU5)", "sequence (Q9UPU5 whole entry)": "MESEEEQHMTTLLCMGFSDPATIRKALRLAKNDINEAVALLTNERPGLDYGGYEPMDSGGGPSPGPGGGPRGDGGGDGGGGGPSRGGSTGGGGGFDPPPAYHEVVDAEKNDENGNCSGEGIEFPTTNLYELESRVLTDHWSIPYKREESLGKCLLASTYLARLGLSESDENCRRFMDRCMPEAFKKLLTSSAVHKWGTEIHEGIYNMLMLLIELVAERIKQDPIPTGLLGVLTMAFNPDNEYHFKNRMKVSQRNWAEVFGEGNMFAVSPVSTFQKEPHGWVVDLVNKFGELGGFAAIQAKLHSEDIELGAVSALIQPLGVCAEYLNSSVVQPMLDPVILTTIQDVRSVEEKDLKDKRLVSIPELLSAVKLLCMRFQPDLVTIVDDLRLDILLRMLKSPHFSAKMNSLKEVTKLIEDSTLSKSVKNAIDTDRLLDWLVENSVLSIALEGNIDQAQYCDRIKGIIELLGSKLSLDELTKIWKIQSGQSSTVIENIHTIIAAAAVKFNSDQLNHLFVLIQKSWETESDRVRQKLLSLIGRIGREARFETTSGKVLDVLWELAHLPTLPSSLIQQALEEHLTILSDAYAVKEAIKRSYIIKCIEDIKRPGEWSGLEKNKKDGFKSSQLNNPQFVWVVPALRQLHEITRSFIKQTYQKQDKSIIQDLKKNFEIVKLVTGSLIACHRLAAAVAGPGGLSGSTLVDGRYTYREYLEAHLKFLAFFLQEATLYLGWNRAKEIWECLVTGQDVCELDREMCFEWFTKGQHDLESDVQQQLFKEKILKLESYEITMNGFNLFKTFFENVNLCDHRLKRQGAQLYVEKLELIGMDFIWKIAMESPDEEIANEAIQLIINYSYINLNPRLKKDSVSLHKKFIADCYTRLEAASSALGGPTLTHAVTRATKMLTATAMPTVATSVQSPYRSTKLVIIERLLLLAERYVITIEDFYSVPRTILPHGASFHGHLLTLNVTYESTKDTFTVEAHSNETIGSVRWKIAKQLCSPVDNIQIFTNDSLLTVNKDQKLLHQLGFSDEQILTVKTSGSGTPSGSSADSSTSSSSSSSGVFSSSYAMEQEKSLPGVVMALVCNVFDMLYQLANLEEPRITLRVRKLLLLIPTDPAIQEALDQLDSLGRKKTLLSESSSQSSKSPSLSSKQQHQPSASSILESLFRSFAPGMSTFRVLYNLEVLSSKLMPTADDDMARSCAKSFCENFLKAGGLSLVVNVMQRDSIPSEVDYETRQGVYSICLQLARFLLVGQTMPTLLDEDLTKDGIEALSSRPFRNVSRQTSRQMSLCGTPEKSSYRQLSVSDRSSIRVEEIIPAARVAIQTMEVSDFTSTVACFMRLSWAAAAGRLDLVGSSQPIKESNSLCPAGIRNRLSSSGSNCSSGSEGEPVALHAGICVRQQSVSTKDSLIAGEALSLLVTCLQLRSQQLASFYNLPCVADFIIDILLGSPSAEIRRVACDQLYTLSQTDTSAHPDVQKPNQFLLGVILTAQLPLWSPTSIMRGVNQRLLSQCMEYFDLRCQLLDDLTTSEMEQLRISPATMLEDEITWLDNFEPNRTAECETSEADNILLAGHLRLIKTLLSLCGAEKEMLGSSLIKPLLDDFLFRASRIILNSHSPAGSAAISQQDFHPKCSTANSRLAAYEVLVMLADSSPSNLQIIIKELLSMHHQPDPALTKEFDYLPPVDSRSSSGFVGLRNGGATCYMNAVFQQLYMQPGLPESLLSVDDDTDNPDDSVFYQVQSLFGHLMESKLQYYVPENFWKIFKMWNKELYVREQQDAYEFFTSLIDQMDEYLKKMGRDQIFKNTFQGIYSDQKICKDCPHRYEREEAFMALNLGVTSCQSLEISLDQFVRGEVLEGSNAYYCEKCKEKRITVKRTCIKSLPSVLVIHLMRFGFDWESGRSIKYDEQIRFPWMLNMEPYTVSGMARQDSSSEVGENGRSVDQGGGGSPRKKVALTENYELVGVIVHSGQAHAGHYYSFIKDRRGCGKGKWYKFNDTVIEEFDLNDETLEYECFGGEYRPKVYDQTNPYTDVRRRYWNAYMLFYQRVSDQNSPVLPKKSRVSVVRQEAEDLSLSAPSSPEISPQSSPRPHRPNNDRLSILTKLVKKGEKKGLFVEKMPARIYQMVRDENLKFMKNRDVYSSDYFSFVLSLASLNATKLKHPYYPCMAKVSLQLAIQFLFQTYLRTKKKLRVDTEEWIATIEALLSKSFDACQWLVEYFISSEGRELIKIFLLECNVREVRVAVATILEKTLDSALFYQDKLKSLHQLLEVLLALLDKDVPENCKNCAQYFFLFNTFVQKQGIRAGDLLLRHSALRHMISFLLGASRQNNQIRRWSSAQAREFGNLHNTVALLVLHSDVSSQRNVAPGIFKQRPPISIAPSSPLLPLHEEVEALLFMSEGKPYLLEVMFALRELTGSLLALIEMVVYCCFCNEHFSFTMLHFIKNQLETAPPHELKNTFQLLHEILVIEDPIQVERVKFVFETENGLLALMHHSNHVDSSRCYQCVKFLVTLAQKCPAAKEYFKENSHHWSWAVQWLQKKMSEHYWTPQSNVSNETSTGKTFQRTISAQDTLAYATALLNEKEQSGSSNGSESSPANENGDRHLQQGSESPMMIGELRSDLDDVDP", "outline": "as §1"}, "USP25": {"biological_target": "T2, USP25 (UniProt Q9UHP3)", "T2 sequence (whole entry)": "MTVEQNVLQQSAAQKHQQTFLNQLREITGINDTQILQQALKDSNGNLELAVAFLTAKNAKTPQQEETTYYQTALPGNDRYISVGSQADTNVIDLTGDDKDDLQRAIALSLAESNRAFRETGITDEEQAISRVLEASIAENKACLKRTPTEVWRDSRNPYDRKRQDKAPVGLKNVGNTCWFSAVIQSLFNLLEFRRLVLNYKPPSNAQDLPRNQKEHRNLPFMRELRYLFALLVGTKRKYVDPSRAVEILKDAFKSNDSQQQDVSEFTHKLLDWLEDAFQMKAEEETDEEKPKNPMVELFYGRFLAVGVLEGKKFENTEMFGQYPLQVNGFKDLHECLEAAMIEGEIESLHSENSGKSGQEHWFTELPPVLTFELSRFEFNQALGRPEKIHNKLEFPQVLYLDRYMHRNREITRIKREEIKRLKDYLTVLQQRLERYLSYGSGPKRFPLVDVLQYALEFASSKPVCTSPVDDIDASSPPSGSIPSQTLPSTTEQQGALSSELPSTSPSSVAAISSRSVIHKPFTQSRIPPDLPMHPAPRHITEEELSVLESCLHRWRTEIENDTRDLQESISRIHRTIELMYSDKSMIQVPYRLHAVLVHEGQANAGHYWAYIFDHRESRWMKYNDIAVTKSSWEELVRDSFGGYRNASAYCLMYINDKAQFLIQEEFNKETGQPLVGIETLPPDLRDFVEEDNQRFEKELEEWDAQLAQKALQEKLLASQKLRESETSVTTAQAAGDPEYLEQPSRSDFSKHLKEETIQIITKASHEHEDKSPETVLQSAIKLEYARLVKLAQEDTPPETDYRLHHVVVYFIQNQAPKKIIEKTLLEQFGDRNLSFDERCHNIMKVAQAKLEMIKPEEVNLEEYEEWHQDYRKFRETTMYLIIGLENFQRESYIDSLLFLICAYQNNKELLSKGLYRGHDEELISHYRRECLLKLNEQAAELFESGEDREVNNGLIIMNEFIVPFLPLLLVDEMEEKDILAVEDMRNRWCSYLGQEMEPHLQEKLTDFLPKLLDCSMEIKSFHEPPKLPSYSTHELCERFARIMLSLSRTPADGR", "outline": "as §1"}, "USP28": {"biological_target": "T3, USP28 (UniProt Q96RU2)", "T3 sequence (whole entry)": "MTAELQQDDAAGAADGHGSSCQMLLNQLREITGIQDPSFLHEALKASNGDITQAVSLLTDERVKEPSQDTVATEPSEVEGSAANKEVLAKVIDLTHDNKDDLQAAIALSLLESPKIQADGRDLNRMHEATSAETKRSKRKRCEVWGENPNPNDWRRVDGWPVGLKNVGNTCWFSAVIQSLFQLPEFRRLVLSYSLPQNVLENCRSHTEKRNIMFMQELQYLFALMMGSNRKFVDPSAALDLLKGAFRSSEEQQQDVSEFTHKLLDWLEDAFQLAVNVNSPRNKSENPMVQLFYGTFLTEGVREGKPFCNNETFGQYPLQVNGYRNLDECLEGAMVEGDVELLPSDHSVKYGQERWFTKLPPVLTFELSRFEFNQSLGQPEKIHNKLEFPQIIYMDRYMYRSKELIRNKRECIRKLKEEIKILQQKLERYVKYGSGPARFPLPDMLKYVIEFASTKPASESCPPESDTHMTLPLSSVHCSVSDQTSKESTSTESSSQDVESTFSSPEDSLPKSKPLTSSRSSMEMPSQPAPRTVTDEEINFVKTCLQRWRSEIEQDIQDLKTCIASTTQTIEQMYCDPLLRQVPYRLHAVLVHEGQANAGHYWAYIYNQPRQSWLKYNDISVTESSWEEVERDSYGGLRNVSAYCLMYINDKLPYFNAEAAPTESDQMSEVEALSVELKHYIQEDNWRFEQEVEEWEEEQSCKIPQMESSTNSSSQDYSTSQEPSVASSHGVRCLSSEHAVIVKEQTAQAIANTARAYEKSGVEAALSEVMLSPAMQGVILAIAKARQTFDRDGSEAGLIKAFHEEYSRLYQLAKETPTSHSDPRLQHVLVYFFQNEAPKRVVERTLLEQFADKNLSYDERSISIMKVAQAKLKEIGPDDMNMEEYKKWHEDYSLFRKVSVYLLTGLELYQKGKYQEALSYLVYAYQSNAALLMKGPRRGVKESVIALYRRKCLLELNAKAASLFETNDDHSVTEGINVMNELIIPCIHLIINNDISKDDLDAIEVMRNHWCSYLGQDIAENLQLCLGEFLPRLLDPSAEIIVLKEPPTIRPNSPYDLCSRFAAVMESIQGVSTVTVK", "outline": "as §1"}}, "note": "A number with no mark means an inactive call.", "data": [{"smiles": "N#Cc1ccc(Cl)cc1NC(=O)CCl", "values": [{"measurement": "log2 ratio of Biotin-Ahx-Ub-VS probe labelling", "setting": "USP19", "value": -0.121}, {"measurement": "log2 ratio of Biotin-Ahx-Ub-VS probe labelling", "setting": "USP24", "value": -0.83}, {"measurement": "log2 ratio of Biotin-Ahx-Ub-VS probe labelling", "setting": "USP25", "value": -0.912}, {"measurement": "log2 ratio of Biotin-Ahx-Ub-VS probe labelling", "setting": "USP28", "value": "-1.49 (active)"}]}]}
